D2 PAM-1: potentiates the human D2 dopamine receptor allosterically. DiscoveRx D2 beta-arrestin cells, luminescence, 90 min; 100% = 57 uM dopamine signal. potentiation, % (test concentration not listed). hit rate 0.23% among 360,000; in the data active = potentiation above about 50%
Target sequence (P14416 whole entry, looked up): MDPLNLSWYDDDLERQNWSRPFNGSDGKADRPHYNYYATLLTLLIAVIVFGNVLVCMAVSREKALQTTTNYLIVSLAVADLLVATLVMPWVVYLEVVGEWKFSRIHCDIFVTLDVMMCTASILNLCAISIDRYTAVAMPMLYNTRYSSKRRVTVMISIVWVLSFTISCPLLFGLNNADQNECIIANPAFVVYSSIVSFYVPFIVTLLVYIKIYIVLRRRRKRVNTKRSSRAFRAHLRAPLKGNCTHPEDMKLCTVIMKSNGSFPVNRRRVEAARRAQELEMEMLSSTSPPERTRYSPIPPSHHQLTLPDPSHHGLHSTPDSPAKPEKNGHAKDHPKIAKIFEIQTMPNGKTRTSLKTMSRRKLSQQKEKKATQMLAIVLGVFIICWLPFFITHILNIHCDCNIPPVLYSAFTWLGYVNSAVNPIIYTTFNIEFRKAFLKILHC
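PathHunter beta-arrestin assay in DiscoveRx D2 cells. Compounds were added with an EC20 of dopamine (50 nM final) for 90 min at 37 deg C. Luminescence was read 1 h after detection reagent, with 57 uM dopamine as the EC100 control.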
D2 PAM-2: positive allosteric modulators of human D2 dopamine receptor | P14416 | HEK293 T-REx D2, calcium flux, EC20 dopamine potentiation | AID 485347 | potentiation, % at 10 µM | hit rate 0.34% among 340,000;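 active = potentiation over 3 SD above the plate norm, cut at about 30% in these data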; also: 0% is about no effect
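Tetracycline-induced HEK293 T-REx cells force-coupled to calcium signalling expressed D2; compounds were pin-added after a 10 s baseline, read kinetically 180 s, then an EC20 dopamine challenge followed with a further 180 s calcium read.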
D2 ag-1: activates the human D2 dopamine receptor | P14416 | DiscoveRx PathHunter D2 beta-arrestin, luminescence, 90 min; 100% = 57 uM dopamine signal | activation, % (no concentration beside the values) | hit rate 0.084% among 360,000; in the data active = activation above about 40%
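Agonist mode: compounds alone added to overnight-plated D2 PathHunter cells for 90 min at 37 C, with 57 uM final dopamine (EC100) defining full response. Beta-arrestin recruitment detected by chemiluminescent reagent, read after 1 h at ambient temperature.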
D2 ag-2: D2 dopamine receptor (human) agonism. hit rate 0.53% among 340,000. AID 485358. activation, % at 2 µM. HEK293 T-REx D2 cells, calcium flux agonist mode. P14416;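 active = activation over 3 SD above normal in the single-dose calcium agonist read, cut at about 30% in these data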; also: 0% is about no effect
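Tetracycline-induced HEK293 Trex cells with D2 receptor force-coupled to calcium signaling, plated overnight at 30 C and loaded with no-wash calcium dye. Calcium flux read kinetically for 180 s after compound addition; responses flag agonists.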
D2 antag: antagonists of human D2 dopamine receptor; P14416; HEK293 TREx D2 cells, calcium flux, dopamine EC80; inhibition, % at 10 µM; hit rate 2% among 340,000; in the data active = inhibition above about 30%; inactive = below that, where a call was filed; also: 0% is about no effect
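Calcium flux kinetic readout in an inducible HEK293 TREx D2 line plated overnight at 30 C. After 180 s compound exposure, an EC80 dopamine challenge follows with another 180 s kinetic read to detect antagonism.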
* = called active by the depositor; nt = no result shown. A selection: hits, their analogues and other compounds. The true share with any hit is near 2.4%.

SMILES	D2 PAM-1	D2 PAM-2	D2 ag-1	D2 ag-2	D2 antag
O=C(O)CCn1c(SCCc2ccccc2)nc2ccccc21	-5	nt	-4	nt	nt
CCc1cccc(NC(=O)COC(=O)/C=C/c2cccs2)c1	-6	-7	-4	0	31*
Cc1cc(S(=O)(=O)N2CCN(c3ccccn3)CC2)ccc1F	0	-5	0	0	33*
COc1cccc(-n2c(SCC(=O)NCc3ccco3)nnc2-c2c[nH]c3ccccc23)c1	4	-11	2	-2	48*
Cc1ccc(CN2COc3c(Cl)cc4c(-c5ccccc5)cc(=O)oc4c3C2)cc1	nt	-11	nt	0	nt
CCOc1ccc(NC(=O)CN2C(=O)C(c3ccccc3)=NC23CCCCCC3)cc1	nt	7	nt	-1	nt
CCn1c2ccccc2c2cc(/C=N/NC(=O)c3ccccc3C)ccc21	-9	-4	-6	-1	36*
Cc1cccc(NC(=O)c2nc[nH]c2C(=O)N2CCC(C)CC2)c1	-27	-25	0	-1	39*
Cc1ccc(C(=O)NCCc2csc(C)n2)cc1	-2	2	-7	0	43*
COc1ccc(CCNC(=S)NC2CCN(Cc3ccccc3)CC2)cc1OC	-13	-37	-1	0	32*
COc1ccccc1-c1cc(C(=O)N/N=C/c2cccs2)c2ccccc2n1	-32	-23	-1	-1	72*
O=C(NCc1ccc(Cl)cc1)C1CCN(c2cnccn2)CC1	-2	-18	-3	-1	4
CCCSc1ncc(Cl)c(C(=O)Nc2sc(C(C)=O)c(C)c2C(=O)OCC)n1	nt	nt	nt	0	nt
OCCCNc1ncnc2c1ncn2[C@H]1CN(Cc2ccc(Cl)cc2)C[C@@H](CO)O1	-5	nt	-5	nt	nt
CCc1cccc(N=c2c([N+](=O)[O-])nn(-c3ccc(Cl)cc3)n2O)c1	87*	-7	10	0	10
CCOc1ccc(CCNS(=O)(=O)c2c(C)nc3sc(C)cn3c2=O)cc1OCC	nt	3	nt	0	nt
Cc1ccc(NC(=O)CN(C)C(=O)c2cccc(S(=O)(=O)NCc3ccccc3)c2)cc1	-38	-2	-3	0	46*
C#Cc1cccc(Nc2nc(NCc3ccccc3)nc3ccsc23)c1	-18	nt	8	nt	nt
O=C(CCCN1CCOC(c2ccccc2)C1)c1ccc(F)cc1 (configuration not stated)	-4	-27	-5	0	49*
CCS(=O)(=O)c1ncc(Cl)c(C(=O)N2CCN(c3ccc(OC)cc3)CC2)n1	nt	1	nt	4	nt
CCN(CC)c1ccc(NC(=O)C2CC(=O)N(Cc3ccccc3)C2)cc1 (configuration not stated)	-1	3	4	0	1
O=S(=O)(Nc1cccc2ccccc12)c1cccs1	1	-2	91*	0	-17
COc1ccc(C(CNC(=O)c2oc3ccc(Br)cc3c2C)N2CCCCC2)cc1 (configuration not stated)	-32	-14	4	0	-25
N/C(Cc1ccc(Cl)cc1Cl)=N\OC(=O)c1ccccc1	22	-14	63*	0	-43
CC(=O)N1CCCC1c1nc2ccccc2n1Cc1ccccc1Cl (configuration not stated)	nt	0	nt	3	nt
SMILES	D2 PAM-1	D2 PAM-2	D2 ag-1	D2 ag-2	D2 antag
N#Cc1ccc(C(=O)CN2CCN(c3ccccc3)CC2)cc1	-14	-23	-2	35*	16
COc1ccc(OCCN2CCN(C(=O)c3ccc(OC(F)F)c(OC)c3)CC2)cc1	1	11	3	11	-4
C/C(=N\O)c1cc(Cl)cc(Cl)c1O	-8	14	-5	0	-9
O=C(O)CCCCCNS(=O)(=O)c1cccc2c1C(=O)c1ccccc1C2=O	76*	1	13	-2	6
O=c1cc(-c2cccs2)oc2ccc(Cl)cc12	-16	1	-3	-1	-1
O=[N+]([O-])c1ccc2nc(Cl)nc(-c3ccccc3)c2c1	-15	11	2	0	0
CC(C)(C)OC(=O)N1CCC(c2c(C(=O)N3CCN(C(=O)c4ccco4)CC3)cnn2-c2cccc(F)c2)CC1	nt	-6	nt	nt	nt

Screening results deposited in PubChem by National Center for Advancing Translational Sciences (NCATS).
